# Test results reported in the supplement of paper PMC3545927.
# The other results are listed elsewhere or left out. How many sequences the whole screen found active is unknown.
# Target: furin, P09958
# Assay: furin cleavage Z-score vs untreated control; higher = more cleavage, active = 3.5 or more, inactive = 1 or less, 8 variable residues between constant flanks
# In short: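 The cleavage Z-score was derived for purified furin acting on 8-mer peptides held on magnetic beads and fused to a cDNA oligonucleotide. Digests lasted 7.5, 15 or 30 min at 1:10 enzyme:substrate in 50 mM HEPES pH 7.5 with CaCl2 and NaCl. Sequencing counts of released DNA, log-transformed against furin-free reactions, were lowess-adjusted and scaled by median absolute deviation.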
# furin, P09958, sequence (P09958 whole entry): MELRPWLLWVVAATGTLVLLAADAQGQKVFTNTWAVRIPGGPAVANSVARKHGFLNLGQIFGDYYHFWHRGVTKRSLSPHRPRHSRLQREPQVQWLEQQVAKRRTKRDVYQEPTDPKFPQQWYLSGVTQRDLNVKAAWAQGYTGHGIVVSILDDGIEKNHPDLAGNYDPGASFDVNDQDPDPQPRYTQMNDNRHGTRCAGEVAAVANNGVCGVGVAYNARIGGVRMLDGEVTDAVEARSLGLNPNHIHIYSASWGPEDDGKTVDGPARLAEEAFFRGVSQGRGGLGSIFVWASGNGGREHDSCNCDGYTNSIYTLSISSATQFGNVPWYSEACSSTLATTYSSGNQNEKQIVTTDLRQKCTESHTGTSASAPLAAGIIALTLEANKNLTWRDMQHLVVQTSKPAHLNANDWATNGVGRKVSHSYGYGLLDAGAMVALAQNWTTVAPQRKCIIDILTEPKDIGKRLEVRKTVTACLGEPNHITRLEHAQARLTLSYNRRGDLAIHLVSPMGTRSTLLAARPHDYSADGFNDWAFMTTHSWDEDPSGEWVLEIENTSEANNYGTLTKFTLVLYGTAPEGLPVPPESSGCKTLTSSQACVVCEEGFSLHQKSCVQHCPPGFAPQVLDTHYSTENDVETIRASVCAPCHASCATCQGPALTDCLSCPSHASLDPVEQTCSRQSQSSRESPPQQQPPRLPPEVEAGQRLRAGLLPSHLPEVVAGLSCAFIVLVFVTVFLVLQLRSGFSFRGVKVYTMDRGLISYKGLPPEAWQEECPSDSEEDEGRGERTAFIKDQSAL
Sequence,furin cleavage Z-score (7.5 min),furin cleavage Z-score (15 min),furin cleavage Z-score (30 min)
CAHLHQNIVDAGNASASA [HC506],-0.675 (inactive),-0.105 (inactive),-1.09 (inactive)
CASPTTALVMAGNASASA [HC324],0.089 (inactive),-0.626 (inactive),-1.02 (inactive)
CARERRYSTVAGNASASA [FS-2551],-0.101 (inactive),1.01,0.281 (inactive)
CARQRRAITVAGNASASA [FS-2509],4.39 (active),7.17 (active),7.22 (active)
CARQPRVDFVAGNASASA [FS-2064],-1.17 (inactive),-0.264 (inactive),-0.469 (inactive)
CARQRRARFVAGNASASA [FS-1770],6.58 (active),8.49 (active),7.14 (active)
CARQRRLVLVAGNASASA [FS-2764],-0.772 (inactive),-0.609 (inactive),1.17
CARNRRIITVAGNASASA [FS-3198],0.0348 (inactive),-1.25 (inactive),0.314 (inactive)
CARQRRAFQVAGNASASA [FS-2508],1.92,4.22 (active),6.29 (active)
CAVVCMSMSYAGNASASA [HC88],-1.17 (inactive),-0.925 (inactive),0.213 (inactive)
CAPPSWDQMWAGNASASA [HC961],1.06,-0.132 (inactive),1
CAVKNGTMRIAGNASASA [HC1180],2.3,1.25,0.508 (inactive)
CAAEARKNRPAGNASASA [FS-1508],-0.91 (inactive),0.425 (inactive),-1.59 (inactive)
CADTERKRRHAGNASASA [FS-411],8.87 (active),11 (active),9.59 (active)
CAHELRHRRHAGNASASA [FS-170],11 (active),10.9 (active),11 (active)
CADLYLVTRHAGNASASA [HC725],-0.523 (inactive),-1.17 (inactive),-0.885 (inactive)
CARFRRKRRHAGNASASA [FS-854],9.74 (active),9.95 (active),7.32 (active)
CAPAIASLMAAGNASASA [HC1053],-0.244 (inactive),1.04,0.347 (inactive)
CAFVPCHRPSAGNASASA [HC2307],-1.81 (inactive),0.496 (inactive),0.113 (inactive)
CALHEYPVGSAGNASASA [HC1236],-0.438 (inactive),-0.864 (inactive),-0.00108 (inactive)
CAEERARAKWAGNASASA [EK3],0.379 (inactive),1.71,-0.287 (inactive)
CAEVVTSTWVAGNASASA [HC136],0.215 (inactive),-1.42 (inactive),-0.55 (inactive)

Sequence,furin cleavage Z-score (7.5 min),furin cleavage Z-score (15 min),furin cleavage Z-score (30 min)
CAVVCDSMSYAGNASASA [HC92],-1.45 (inactive),0.971 (inactive),-0.149 (inactive)
CARVSRFVTWAGNASASA [FS-1804],0.465 (inactive),2.02,2.57
CAEPEPDVAVAGNASASA [HC1242],-1.24 (inactive),-1.89 (inactive),0.391 (inactive)
CAHARKAVTHAGNASASA [HC1426],-1.35 (inactive),-0.868 (inactive),0.178 (inactive)
CARVARFATSAGNASASA [FS-2529],2.89,4.14 (active),5.25 (active)
CARFYRPVAVAGNASASA [FS-2670],-2.66 (inactive),-1.03 (inactive),-2.39 (inactive)
CARVARFVTHAGNASASA [FS-1798],0.861 (inactive),1.96,4.55 (active)
CARVARDVAVAGNASASA [FS-3113],9.5 (active),11.7 (active),9.58 (active)
CAFTTLPALSAGNASASA [HC500],1.12,-0.632 (inactive),1.28
CARVARAMSIAGNASASA [FS-1797],-0.644 (inactive),0.561 (inactive),2.57
CAEYTTPCSGAGNASASA [HC1969],-0.151 (inactive),-0.366 (inactive),-0.644 (inactive)
CAWFCLLLLAAGNASASA [HC1657],-0.863 (inactive),-0.454 (inactive),-2.53 (inactive)
CACREVPCHRAGNASASA [HC2440],-0.508 (inactive),-2.04 (inactive),-1.44 (inactive)
CASERSQPRGAGNASASA [HC187],0.546 (inactive),0.429 (inactive),0.503 (inactive)
CAPRRRKGRNAGNASASA [FS-1473],10.1 (active),11.5 (active),9.35 (active)
CATVRRQKREAGNASASA [FS-1175],12.4 (active),13.7 (active),9.11 (active)
CASIRRQKREAGNASASA [FS-563],11.3 (active),10.3 (active),8.38 (active)
CAAKRRQKREAGNASASA [FS-1110],12.9 (active),13 (active),8.62 (active)
CAQTNWQKLEAGNASASA [HC1036],0.636 (inactive),-0.515 (inactive),-0.384 (inactive)
CATVLDQAETAGNASASA [HC826],1.14,0.395 (inactive),-0.728 (inactive)
CAWRQEMGGNAGNASASA [HC1277],0.884 (inactive),-0.41 (inactive),1.35
